Measured values reported in PubChem BioAssay.
Values without a mark were called inactive. Calls of active or inactive are those of the source.

Experiment: S. cerevisiae growth modulation with rapamycin, primary screen, strain BY4716, OD600, 96 h (AID 1091); further: test concentration not given here
Conditions: higher = more signal, called active from +8 up or from −8 down

Structure (SMILES) | z-score
CCCCC(=O)N(Cc1ccccc1F)[C@@H]1CC(C(=O)NCCO)=C[C@H](Oc2c(I)cc(CO)cc2OC)[C@H]1O | -1.02
COc1ccc([Si](C)(C)[C@H]2[C@H](CCO)O[C@@]3(C(=O)N(Cc4cccc(N5C(=O)c6cccc7cccc5c67)c4)c4ccccc43)[C@@H]2C)cc1 | 36.9 (active)
CC(C)C(CO)N1C(=O)[C@@H]2[C@H]3C(=O)OCC=C[C@H]3OC23C=CCN(c2ccc4ccccc4c2)C(=O)[C@@H]13 (stereo not given in full) | 1.17
CCOC(=O)C[C@H]1[C@H](OC(=O)c2ccccc2-c2ccccc2)[C@@H](NC(=O)c2ccc(-c3ccccc3)cc2)c2cc(OCCCO)ccc2N1C(=O)c1ccccc1 | 1.7
CN(C)CCCC[C@@H]1NC(=O)[C@@H]2C[C@H](C(=O)NCCCCCCN)[C@H](c3ccc(O)cc3)N2C1=O | 0.638
CN1C(=O)C2C(C1=O)C1C=C(c3ccc(CO)cc3)C2C(C2CC2)N1Cc1sc2ccccc2c1Cl (stereo not given) | 1.42
O=C1C2C=CC(C(O)c3ccc(B(O)O)cc3)N(Nc3ccc([N+](=O)[O-])cc3)C2C(=O)N1c1ccccc1 (stereo not given) | 0.847
CCCNC(=O)[C@@]1(C)c2ccccc2C(=O)N(Cc2ccc(OC(F)(F)F)cc2)[C@H]1c1ccc(CO)cc1 | -0.548
[N-]=[N+]=NCc1ccccc1[C@H]1OC(c2ccc(OCCCO)cc2)=N[C@@]1(Cc1ccccc1)C(=O)O | -0.759
CCCC[C@@H]1C[C@H]1[C@@H](NC(=O)c1ccccc1)c1ccc(-c2ccccc2)cc1 | 2.7
